Consider ten compounds from PubChem BioAssay (NCATS).

For test [1], the target named is Voltage-gated inwardly rectifying potassium channel KCNH2 (Homo sapiens) (UniProt Q12809). The experiment in a line: qHTS Assay for Small Molecule Inhibitors of the Human hERG Channel Activity (AID 588834).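 Further: top concentration of the series differs between compounds; on the % scale 0 is the no-effect control and ±100 the full control effect; lower thallium flux fluorescence means stronger hERG block; nearly all actives have a fitted effect of over 50% in size.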 The essentials:
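In hERG-transduced U2OS cells, dye-loaded for 1 hr at room temperature in dark, test compounds incubated 10 min at 37 °C before thallium stimulation. AC50 values derived by Hill modelling of concentration-response.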
For orientation: Quantitative high-throughput screening tests each substance at several concentrations.

For test [2], the target named is Glutaminase kidney isoform, mitochondrial (Homo sapiens) (UniProt O94925). The experiment in a line: qHTS for Inhibitors of Glutaminase (GLS): LOPAC Validation (AID 624146).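 Further: glutamate product detected by oxidase and peroxidase coupled Amplex red fluorescence gain; on the % scale 0 is the no-effect control and ±100 the full control effect; nearly all actives have a fitted effect of over 60% in size.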 The procedure, abridged:
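Assay buffer: 45 mM KH2PO4 pH 8.2, 0.02% Tween-20. hKGA acts on L-glutamine (1 mM solution added); product glutamate is reported by an oxidase/peroxidase Amplex Red coupling, with fluorescence taken at baseline and 30 min.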

Test [3] is described as follows: qHTS of Trypanosoma Brucei Inhibitors: LOPAC Validation (AID 624147). Further: 0% is about no effect. The essentials: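 Glycolytic pyruvate kinase of T. brucei was incubated with substrate, test compound and 130 uM ADP for 45 minutes at room temperature. Luminescent Kinase-Glo Plus signal was measured after 10 minutes.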
The target in test [4] is Glucagon-like peptide 1 receptor (Homo sapiens) (UniProt P43220). The experiment in a line: qHTS of GLP-1 Receptor Agonists: LOPAC Validation (AID 624148).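 Further: luminescence from a luciferase reporter switched on by cAMP; 0% is about no effect; higher luminescence signal means agonism.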 The essentials: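 Agonism scored as increased luciferase luminescence driven by cAMP in HEK293 clones carrying GLP-1R. Cells settled 12 hours, received compound for 4-6 hr at 37 deg C, 5% CO2, and were read after 12 min detection reagent at RT.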

Test [5] is described as follows: qHTS of Nrf2 Activators: LOPAC Validation (AID 624149). Further: 0% is about no effect. The procedure, abridged:
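Cells (AREc32_Fluc) are plated at 1000 per well in OPTI-MEM containing 5% FBS and left overnight. Compounds are pinned in and incubated 24 hr at 37 deg C, and firefly luciferase is detected with Steady-Glo.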

Test [6] deals with Thyroid hormone receptor beta (Homo sapiens) (UniProt P10828). The experiment in a line: qHTS assay for small molecule antagonists of thyroid hormone receptor beta signaling (AID 588547; active means well fitted inhibition curve with a large enough effect in the signal ratio, with a control signal flat, not every such curve was filed as active; the % refers to the signal ratio;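 further: cells stimulated with 0.4 nM T3 agonist during compound exposure; on the % scale 0 is the no-effect control and ±100 the full control effect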). The following applies: TR-UAS-bla HEK293, beta-lactamase ratio, antagonist mode, 18 h. The procedure, abridged:
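Inhibition of T3-driven (0.4nM final) beta-lactamase reporter activity was measured over 0.59 nM to 92 uM compound after 18 h at 37 C. The cells were GripTite HEK293 TR-UAS-bla in charcoal/dextran-stripped serum, with CCF4 ratio read-out and IC50 from Hill fits.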

Test [7] concerns the target Luciferin 4-monooxygenase (Photinus pyralis) (UniProt P08659). The experiment in a line: Biochemical firefly luciferase enzyme assay for NPC (AID 624030).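 Further: purified P. pyralis luciferase at 10 nM with luciferin and ATP substrate; 0% = DMSO and -100% = full luciferase inhibition by PTC124 control; nearly all actives have a fitted effect of over 70% in size.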 The essentials:
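Direct inhibition of firefly luciferase enzyme (10 nM final, 50 mM Tris Acetate) assessed by luminescence within 5 minutes. Percent activity scaled between DMSO and PTC124 positive control, with concentration-effect curves classified by fit quality and response.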

A short description of test [8]: S16 Schwann cell viability assay (CellTiter-Glo assay) (AID 624031).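 Further: native untransfected S16 rat Schwann cells; plate controls were DMSO-treated cells for no effect and cell-free wells for full effect; nearly all actives have a fitted effect of over 70% in size.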 The essentials: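 Following overnight culture in 10% FBS DMEM, parental S16 rat Schwann cells are dosed for 24 h at 37 °C. Viability is read as CellTiter-Glo luminescence and expressed as % activity relative to DMSO (0%) and no-cell wells.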
On the technique in general: ATP-based viability assays read luminescence as a measure of living cells.

Test [9] is described as follows: S16 Schwann cell PMP22 intronic element firefly luciferase assay (AID 624032).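 Further: plate controls were DMSO for no effect and PTC124 positive control mean for full effect; nearly all actives have a fitted effect of over 30% in size.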 The essentials:
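Luciferase reporter of PMP22 intronic-element expression in stably transfected S16 rat Schwann cells, read by ONE-Glo luminescence after 24 h compound exposure at 37 C. Activity scaled between DMSO (0%) and positive-control PTC124; concentration-effect curves quality-classified.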

Test [10] can be described thus: HTS Assay for Allosteric Antagonists of the Human D2 Dopamine Receptor: Hit Validation in HTRF (AID 624455). Further: potency means the concentration at half of the fitted maximal effect.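 Further: stable D1 dopamine receptor cell line scored for blocking the D1 response.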 The procedure, abridged:
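Inhibition of the D1-mediated response is measured by HTRF in cells that stably express the D1 dopamine receptor. Compounds reaching this step are hits from calcium-flux antagonism testing at EC80 dopamine in inducible Hek293 Trex D2 cells.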

The nature of test [11]: qHTS assay for small molecule agonists of the antioxidant response element (ARE) signaling pathway (AID 651741; active means well fitted activation curve with a large enough effect in the signal ratio; the % refers to the signal ratio; further: potency means the concentration at half of the fitted maximal effect; on activation: % of control where 0% means no effect). The procedure, abridged: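 Beta-lactamase reporter under ARE control in HepG2 cells, 2,000 per well, was induced by 16 h compound treatment at 37 C. Read-out was fluorescence from LiveBLAzer B/G FRET substrate after 2 h at room temperature.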
A short description of test [12]: S16 Schwann cell PMP22 intronic element beta-lactamase assay (AID 624044; calls by dose curve;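 further: 0% = DMSO and -100% = potassium clavulanate positive control; nearly all actives have a fitted effect of over 15% in size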). The essentials: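 Beta-lactamase reporter under a PMP22 intronic regulatory element in stable S16 rat Schwann cells; 24 h compound exposure. 460 nm blue signal normalized between DMSO (0%) and potassium clavulanate, with 535 nm FRET tracking viability; curves classed by r2 and response.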

In test [13] the target is Retinoic acid receptor RXR-alpha (Homo sapiens) (UniProt P19793). The experiment in a line: qHTS assay for small molecule antagonists of retinoid X receptor alpha signaling (AID 588546; active means well fitted inhibition curve with a large enough effect in the signal ratio, with a control signal flat, not every such curve was filed as active; the % refers to the signal ratio; further: on the % scale 0 is the no-effect control and ±100 the full control effect). The following applies: HEK293T RXRa-UAS-bla, beta-lactamase ratio, antagonist mode. The essentials: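 Beta-lactamase reporter inhibition, read as CCF4 fluorescence ratio (ex 405, em 460/530 nm) after 2 h at RT. HEK293T UAS-bla cells, 2500/well, were stimulated with 9-cis-RA at 500 or 100 nM final alongside test compound for 18 h at 37 C.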

The nature of test [14]: Cytotoxicity counterscreen for NFkB agonists and antagonists (AID 624476). Further: on the % scale 0 is the no-effect control and ±100 the full control effect. In general terms: Counterscreens check selectivity or assay interference.
A short description of test [15]: qHTS Assay for Identification of Small Molecule Agonists for NFkB Signaling Pathway. (AID 624478).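 Further: compounds tested together with TNF alpha at its EC50 of 10 pM; 0% is about no effect.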 The essentials: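 Activators were sought in reporter cells stimulated at the TNF alpha EC50 (10 pM final). Compound and cytokine were co-incubated 5 hours at 37 C before beta-lactamase substrate detection by dual-emission fluorescence.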
Test [16] can be described thus: qHTS Assay for Identification of Small Molecule Antagonists for NFkB Signaling Pathway. (AID 624479; calls by dose curve; further: on the % scale 0 is the no-effect control and ±100 the full control effect).
Test [17] can be described thus: Cell Proliferation Assay against the TMD8 Cell Line (AID 651645).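 Further: cells exposed to compound for 48 h before reading.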 The following applies: TMD8 DLBCL cell line proliferation/viability; at 46.1 µM (top of the series) unless noted. The procedure, abridged: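 TMD8 ABC DLBCL cells, 500 per well in phenol red-free RPMI with 5% FBS, were treated with compound by pin transfer and incubated 48 hours at 37C, 5% CO2. Viability was read by CellTiter-Glo luminescence, normalised to DMSO (100%) and 9.2 uM bortezomib (0%).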

Test [18] can be described thus: Cell Proliferation Assay against the HBL1 Cell Line (AID 651646).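 Further: cells exposed to compound for 48 h before reading.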 To be noted: HBL1 DLBCL cells; at 46.1 µM (top of the series) unless noted. The procedure, abridged:
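CellTiter-Glo luminescence after 48 h compound exposure at 37C gives percent activity, with DMSO as 100% and 9.2 uM bortezomib final as 0%. Cells: 500 log-phase HBL1 per well, RPMI plus 5% FBS.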

Test [19] can be described thus: Cell Proliferation Assay against the TMD8 Cell Line (Caspase readout at 16 hrs) (AID 651712). The essentials:
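Caspase-Glo luminescence measured apoptosis after a 16 h, 37 C compound exposure of TMD8 cells (500 cells/well, 5% FBS RPMI). DMSO set 0% and bortezomib at 9.2 uM final set 100% activity.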

The nature of test [20]: Cell Proliferation Assay against the TMD8 Cell Line (Caspase readout at 8 hrs) (AID 651713).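 Further: 0% = DMSO and 100% = 9.2 µM bortezomib caspase signal.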 The essentials: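 Caspase 3/7 activation in ABC DLBCL TMD8 cells is measured by luminescence after an 8 h compound exposure at 37C. Relative light units are scaled between DMSO (0%) and 9.2 uM final bortezomib (100%).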

Where “and” joins values, the source holds several entries; their conditions need not be identical. Equal entries are not always repeated. Records with an inconclusive call do not appear. Calls of active or inactive are those of the source. Unless noted, the call rests on the fitted dose curve; in most records, active means well fitted curve in the direction sought with a large enough effect; inconclusive means small, poorly fitted or top-dose-only effect, or another doubt; inactive means no such curve, though single readings can be large; an effect the other way counts as inactive or inconclusive.

Glutaminase kidney isoform, mitochondrial (Homo sapiens), sequence (O94925 whole entry, looked up, canonical isoform): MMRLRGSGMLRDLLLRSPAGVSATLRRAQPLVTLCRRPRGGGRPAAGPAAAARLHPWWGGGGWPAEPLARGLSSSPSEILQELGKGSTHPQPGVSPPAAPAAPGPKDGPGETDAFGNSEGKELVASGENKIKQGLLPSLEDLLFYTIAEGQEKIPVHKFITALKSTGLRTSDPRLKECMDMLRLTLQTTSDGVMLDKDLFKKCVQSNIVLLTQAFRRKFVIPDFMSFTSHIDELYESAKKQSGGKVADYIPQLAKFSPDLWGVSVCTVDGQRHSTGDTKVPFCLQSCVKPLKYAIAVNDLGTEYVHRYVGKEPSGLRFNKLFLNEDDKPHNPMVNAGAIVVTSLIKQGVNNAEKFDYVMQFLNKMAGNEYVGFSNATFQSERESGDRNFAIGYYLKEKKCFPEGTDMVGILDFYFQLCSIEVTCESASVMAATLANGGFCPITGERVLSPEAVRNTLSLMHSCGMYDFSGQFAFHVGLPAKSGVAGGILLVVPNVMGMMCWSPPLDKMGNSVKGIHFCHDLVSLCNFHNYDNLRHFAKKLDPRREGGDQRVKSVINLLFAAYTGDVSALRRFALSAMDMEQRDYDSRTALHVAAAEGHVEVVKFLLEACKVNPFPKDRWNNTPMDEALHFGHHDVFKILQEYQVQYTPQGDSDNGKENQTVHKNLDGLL
Luciferin 4-monooxygenase (Photinus pyralis), sequence (P08659 whole entry, looked up): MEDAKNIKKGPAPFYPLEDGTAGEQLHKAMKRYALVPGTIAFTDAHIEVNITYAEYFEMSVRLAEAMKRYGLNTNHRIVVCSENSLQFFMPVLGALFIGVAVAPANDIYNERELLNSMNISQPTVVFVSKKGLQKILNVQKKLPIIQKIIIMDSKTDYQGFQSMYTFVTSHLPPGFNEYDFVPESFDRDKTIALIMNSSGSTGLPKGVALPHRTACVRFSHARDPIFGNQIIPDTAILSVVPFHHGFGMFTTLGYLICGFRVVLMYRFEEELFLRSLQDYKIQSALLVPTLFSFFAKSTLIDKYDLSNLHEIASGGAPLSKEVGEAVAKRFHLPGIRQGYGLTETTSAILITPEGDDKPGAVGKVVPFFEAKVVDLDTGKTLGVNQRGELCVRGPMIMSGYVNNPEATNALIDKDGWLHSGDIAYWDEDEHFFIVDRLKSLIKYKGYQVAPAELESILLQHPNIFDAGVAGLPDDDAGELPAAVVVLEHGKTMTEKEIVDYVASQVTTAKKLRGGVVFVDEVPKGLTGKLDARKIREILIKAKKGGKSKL
Retinoic acid receptor RXR-alpha (Homo sapiens), sequence (P19793 whole entry, looked up): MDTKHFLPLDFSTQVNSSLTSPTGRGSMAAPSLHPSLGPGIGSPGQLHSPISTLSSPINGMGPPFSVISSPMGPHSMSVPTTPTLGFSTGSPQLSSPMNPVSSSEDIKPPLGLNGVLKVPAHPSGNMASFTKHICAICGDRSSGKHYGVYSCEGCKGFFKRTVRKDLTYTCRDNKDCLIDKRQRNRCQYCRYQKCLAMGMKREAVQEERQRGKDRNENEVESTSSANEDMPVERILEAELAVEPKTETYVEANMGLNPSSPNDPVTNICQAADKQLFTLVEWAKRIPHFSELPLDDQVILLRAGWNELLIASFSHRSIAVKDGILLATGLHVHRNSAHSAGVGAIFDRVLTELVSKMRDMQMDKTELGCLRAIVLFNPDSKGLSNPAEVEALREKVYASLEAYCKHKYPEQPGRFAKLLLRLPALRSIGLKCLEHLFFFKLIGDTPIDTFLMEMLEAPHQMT
Thyroid hormone receptor beta (Homo sapiens), sequence (P10828 whole entry, looked up): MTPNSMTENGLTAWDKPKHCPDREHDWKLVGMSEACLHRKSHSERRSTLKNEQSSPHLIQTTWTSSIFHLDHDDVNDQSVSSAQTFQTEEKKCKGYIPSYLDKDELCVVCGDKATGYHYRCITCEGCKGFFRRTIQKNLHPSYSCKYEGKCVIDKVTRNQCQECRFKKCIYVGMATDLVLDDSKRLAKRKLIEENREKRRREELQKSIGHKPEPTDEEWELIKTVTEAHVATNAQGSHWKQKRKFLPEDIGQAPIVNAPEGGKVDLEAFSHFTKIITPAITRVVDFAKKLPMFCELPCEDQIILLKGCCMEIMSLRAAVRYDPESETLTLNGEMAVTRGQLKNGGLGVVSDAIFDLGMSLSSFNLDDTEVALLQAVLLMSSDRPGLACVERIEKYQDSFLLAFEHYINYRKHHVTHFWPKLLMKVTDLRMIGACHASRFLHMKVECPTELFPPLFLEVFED
Glucagon-like peptide 1 receptor (Homo sapiens), sequence (P43220 whole entry, looked up): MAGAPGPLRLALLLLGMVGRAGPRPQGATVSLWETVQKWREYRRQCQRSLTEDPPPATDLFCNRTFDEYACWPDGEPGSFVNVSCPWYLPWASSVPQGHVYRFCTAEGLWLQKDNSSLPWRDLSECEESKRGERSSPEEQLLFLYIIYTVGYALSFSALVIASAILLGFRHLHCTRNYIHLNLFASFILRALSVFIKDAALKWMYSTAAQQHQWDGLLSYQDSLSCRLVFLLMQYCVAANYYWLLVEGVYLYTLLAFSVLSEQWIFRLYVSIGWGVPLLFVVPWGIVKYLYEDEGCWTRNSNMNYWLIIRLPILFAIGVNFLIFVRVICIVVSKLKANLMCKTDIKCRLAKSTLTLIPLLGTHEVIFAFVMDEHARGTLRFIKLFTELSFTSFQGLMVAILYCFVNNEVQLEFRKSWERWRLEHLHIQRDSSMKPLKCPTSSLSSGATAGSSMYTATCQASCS
Voltage-gated inwardly rectifying potassium channel KCNH2 (Homo sapiens), sequence (Q12809 whole entry, looked up): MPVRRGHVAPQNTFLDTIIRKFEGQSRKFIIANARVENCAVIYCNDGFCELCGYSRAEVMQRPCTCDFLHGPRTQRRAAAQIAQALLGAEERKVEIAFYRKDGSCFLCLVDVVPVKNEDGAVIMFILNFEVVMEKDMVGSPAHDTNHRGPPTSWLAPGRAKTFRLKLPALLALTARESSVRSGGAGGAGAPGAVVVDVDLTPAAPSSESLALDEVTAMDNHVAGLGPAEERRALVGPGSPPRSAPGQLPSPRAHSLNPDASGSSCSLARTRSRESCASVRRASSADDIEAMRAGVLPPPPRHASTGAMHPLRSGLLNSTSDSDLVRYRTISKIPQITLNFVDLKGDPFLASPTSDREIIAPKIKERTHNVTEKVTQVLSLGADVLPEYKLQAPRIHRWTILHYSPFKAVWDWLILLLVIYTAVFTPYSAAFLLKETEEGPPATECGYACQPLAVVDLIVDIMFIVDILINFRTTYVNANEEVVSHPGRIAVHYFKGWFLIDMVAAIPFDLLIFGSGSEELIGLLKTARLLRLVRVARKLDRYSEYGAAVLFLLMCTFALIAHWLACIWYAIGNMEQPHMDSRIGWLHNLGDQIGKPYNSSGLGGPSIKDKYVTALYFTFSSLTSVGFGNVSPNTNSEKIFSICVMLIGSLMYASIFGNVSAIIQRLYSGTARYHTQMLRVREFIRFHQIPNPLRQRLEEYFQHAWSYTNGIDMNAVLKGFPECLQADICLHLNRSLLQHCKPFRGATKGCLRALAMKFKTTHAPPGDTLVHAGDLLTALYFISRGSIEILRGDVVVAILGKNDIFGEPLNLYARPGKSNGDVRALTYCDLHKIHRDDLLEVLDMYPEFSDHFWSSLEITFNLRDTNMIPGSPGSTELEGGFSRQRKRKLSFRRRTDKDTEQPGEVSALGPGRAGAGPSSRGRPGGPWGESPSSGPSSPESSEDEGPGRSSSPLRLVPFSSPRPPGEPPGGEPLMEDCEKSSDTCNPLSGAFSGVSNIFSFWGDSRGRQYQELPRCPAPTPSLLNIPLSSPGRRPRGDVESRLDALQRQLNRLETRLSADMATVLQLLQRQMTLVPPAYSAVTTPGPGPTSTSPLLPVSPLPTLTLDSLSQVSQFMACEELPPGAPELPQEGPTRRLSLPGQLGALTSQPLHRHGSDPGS

`c1ccc([C@H]2CN3CCSC3=N2)cc1`: the Potency result in test [1] was “inactive”. Further, the outcome in test [2], in test [3], in [4] and in test [5] was inactive.
Turning to `CCCC(CCC)C(=O)O`, in test [6], the activity change % (negative = inhibition) was -9.25% (inactive) and 16% (inactive). In addition, the Potency entry in test [7], in test [8], in test [9], in test [10] and in [11] was “inactive” throughout. For the same compound, the result in test [2], in [3] and in test [4] was inactive.
As to `Nc1ccc(S(=O)(=O)Nc2ccnn2-c2ccccc2)cc1`, the Potency result in test [7], in test [8], in test [9] and in test [10] was “inactive” throughout. In addition, the outcome in test [12], in test [2], in [3], in [4] and in test [5] was inactive.
With `COc1ccc2nc(S(=O)Cc3ncc(C)c(OC)c3C)[nH]c2c1` (stereo unspecified), the max response in [13] was -42% (inactive). Also, the activity change % (negative = inhibition) in [6] was -6.03% (inactive). Also, the Potency result in [8], in [9], in test [14], in test [16], in [19] and in test [20] was “inactive” in each case. Moreover, the outcome in test [12] and in test [15] was inactive. Besides, the viability (% of control) in [17] came out at 52.2%. Besides, in test [18], the viability, percent of control amounted to 89.4%. Also, the Potency in [11] is 27.3 µM (active).
On to `Cc1cn[nH]c1`, for which the Potency result in [7], in [8], in test [9] and in test [10] was “inactive” throughout. The call in test [2], in test [3], in [4] and in test [5] was inactive.
With `CNC[C@H](O)c1cccc(O)c1`, the max response in test [13] was -13.6% (inactive). Also, the activity change % (negative = inhibition) in [6] was 16.7% (inactive). In addition, the Potency result in test [7], in test [8] and in test [11] was “inactive” each time. The outcome in test [2], in [3] and in test [5] was inactive. For the same compound, the Potency in [10] was 1.84 µM (active).
On to `NS(=O)(=O)c1cc2c(cc1Cl)NC=NS2(=O)=O`, for which, in test [13], the max response is 14.3% (inactive). The activity change % (negative = inhibition) in test [6] is -11.5% (inactive). Also, the Potency entry in [7], in test [8], in test [9], in test [10] and in [11] was “inactive” each time. Also, the result in [12], in [2], in [3], in test [4] and in test [5] was inactive.
For `Cc1ccc(N(CC2=NCCN2)c2cccc(O)c2)cc1`, the Potency result in test [7], in test [8], in test [9] and in [10] was “inactive” throughout. Also, the compound was called inactive in [12], in test [3], in [4] and in test [5].
On to `CC(C)NCC(O)COc1ccc(COCCOC(C)C)cc1` (stereo unspecified), for which the Potency entry in test [7], in [8], in [9] and in test [10] was “inactive” in each case. The outcome in test [2], in test [3], in test [4] and in [5] was inactive.
Take `NC(=O)c1cnccn1`: in test [13], the max response was 6.87% (inactive). For the same compound, the Potency entry in test [7], in [8], in test [9], in test [10] and in test [11] was “inactive” throughout. Moreover, the compound was classed as inactive in test [2], in test [3], in test [4] and in test [5].
